15 compounds from PubChem BioAssay (NCATS) can be followed below.

Results filed as inconclusive are left out. Active and inactive are the calls of the source. Calls follow the shape of the dose curve; as a rule, active = well fitted curve in the direction sought with a large enough effect; inconclusive = small, poorly fitted or top-dose-only effect, or another doubt; inactive = no such curve, though single readings can be large; an effect the other way counts as inactive or inconclusive.

Test [1] can be described thus: qHTS of pediatric cancer cell lines to identify multiple opportunities for drug repurposing: Primary screen for TC32 cells (AID 1347089). Also: nearly all actives have a fitted effect of over 60% in size. Put shortly: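 A viability screen of TC32 cells was run over 48 h, with primary MIPE doses spanning 0.78 nM–46 µM and NPC doses 0.59 nM–46 µM. ATP luminescence (CellTiter-Glo) served as the read-out.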
The nature of test [2]: qHTS of pediatric cancer cell lines to identify multiple opportunities for drug repurposing: Primary screen for DAOY cells (AID 1347090). Also: nearly all actives have a fitted effect of over 55% in size. Put shortly: (§1)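 Cell viability, CellTiter-Glo luminescence; 500-1,000 cells/well, 8- or 11-point titration, 48 h compound exposure at 37 degrees C, 5% CO2. Controls: DMSO neutral, bortezomib 2.3 µM final as positive.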
Test [3] is described as follows: qHTS of pediatric cancer cell lines to identify multiple opportunities for drug repurposing: Primary screen for A673 cells (AID 1347092). Also: nearly all actives have a fitted effect of over 45% in size. Put shortly: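 Titration-based qHTS on A673 cells: MIPE compounds spanned 11 points (0.78 nM to 46 µM final), NPC compounds 8 points (0.59 nM to 46 µM final). Viability after 48 h was measured by ATP luminescence.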
(In general: Quantitative high-throughput screening tests each substance at several concentrations.)

Test [4] can be described thus: qHTS of pediatric cancer cell lines to identify multiple opportunities for drug repurposing: Primary screen for NB-EBc1 cells (AID 1347095). In outline: (§2)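 Viability was measured as metabolically active cells after 48 hours of treatment, read by CellTiter-Glo luminescence. Compounds were tested at multiple final concentrations, giving concentration-response curves.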

Test [5] in a line: qHTS of pediatric cancer cell lines to identify multiple opportunities for drug repurposing: Primary screen for U-2 OS cells (AID 1347096). Also: nearly all actives have a fitted effect of over 50% in size. Put shortly:
(§3)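 Cells (500-1,000/well) rested 5 h, then received compounds for 48 h; metabolically active cells were measured by CellTiter-Glo luminescence. Final concentrations spanned up to 46 µM (MIPE, 11-point) or 0.59 nM-46 µM (NPC, 8-point) in primary screens, 11-point in follow-ups.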

The nature of test [6]: qHTS of pediatric cancer cell lines to identify multiple opportunities for drug repurposing: Primary screen for Saos-2 cells (AID 1347097). Also: nearly all actives have a fitted effect of over 40% in size. In outline:
as §2

A short description of test [7]: qHTS of pediatric cancer cell lines to identify multiple opportunities for drug repurposing: Primary screen for SK-N-SH cells (AID 1347098). Also: nearly all actives have a fitted effect of over 65% in size. In outline: as §3
Test [8] can be described thus: qHTS of pediatric cancer cell lines to identify multiple opportunities for drug repurposing: Primary screen for NB1643 cells (AID 1347099). Also: nearly all actives have a fitted effect of over 50% in size. In outline: as §2
Test [9] can be described thus: qHTS of pediatric cancer cell lines to identify multiple opportunities for drug repurposing: Primary screen for LAN-5 cells (AID 1347100). In outline: as §3
The nature of test [10]: qHTS of pediatric cancer cell lines to identify multiple opportunities for drug repurposing: Primary screen for Rh18 cells (AID 1347102). Also: nearly all actives have a fitted effect of over 65% in size. Put shortly: as §3
Test [11] can be described thus: qHTS of pediatric cancer cell lines to identify multiple opportunities for drug repurposing: Primary screen for RD cells (AID 1347104). Also: nearly all actives have a fitted effect of over 55% in size. In outline:
as §2

Test [12] in a line: qHTS of pediatric cancer cell lines to identify multiple opportunities for drug repurposing: Primary screen for SK-N-MC cells (AID 1347093). In outline:
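Metabolically active cells were quantified by ATP-dependent luminescence (CellTiter-Glo, 15 min at room temperature) following 48 h treatment. Cells had been plated at 500-1,000 per well and settled for 5 h beforehand.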

A short description of test [13]: qHTS of pediatric cancer cell lines to identify multiple opportunities for drug repurposing: Primary screen for BT-37 cells (AID 1347094). Put shortly:
as §2

A short description of test [14]: qHTS of pediatric cancer cell lines to identify multiple opportunities for drug repurposing: Primary screen for OHS-50 cells (AID 1347103). Also: nearly all actives have a fitted effect of over 40% in size. Put shortly:
as §3

Test [15] can be described thus: qHTS of pediatric cancer cell lines to identify multiple opportunities for drug repurposing: Primary screen for SJ-GBM2 cells (AID 1347091). Put shortly: as §1
A short description of test [16]: qHTS of pediatric cancer cell lines to identify multiple opportunities for drug repurposing: Primary screen for BT-12 cells (AID 1347101). Also: nearly all actives have a fitted effect of over 25% in size. Put shortly: as §3
Potency is read from the fitted curve at half-maximal effect.

Take `C=CC(=O)N1CCC[C@@H](n2nc(-c3ccc(Oc4ccccc4)cc3)c3c(N)ncnc32)C1`: the Potency result in test [1] and in test [5] was “inactive” in each case. Also, the Potency in [2] is 23.5 µM (active); in test [3], 9.35 µM (active); in test [4] it was 10.5 µM (active); in test [6] it was 11.8 µM (active); in test [7], 12.1 µM (active); in [8], 2.35 µM (active). Moreover, the Potency in test [9] is 16.6 µM (active); in [10] it was 18.7 µM (active); in test [11], 33.2 µM (active).
In the case of `CCNC(=O)Nc1ccc2ncc(Nc3ccc(C)cc3)nc2n1`, the Potency in [1] was 1.86 µM (active); in test [2], 0.0372 µM (active); in test [12] it was 0.0053 µM (active); in [13], 24.3 µM (active); in test [4], 18.7 µM (active); in test [6], 18.7 µM (active). Moreover, the Potency in test [9] is 0.935 µM (active); in test [14] it was 24.3 µM (active).
With `CC(C)c1cc(-c2n[nH]c(=O)n2-c2ccc3c(ccn3C)c2)c(O)cc1O`, the Potency in test [1] is 0.131 µM (active); in [15], 0.118 µM (active); in [3], 0.118 µM (active); in test [12], 0.0526 µM (active); in test [13], 0.122 µM (active); in test [4] it was 0.0935 µM (active). Besides, the Potency in test [6] is 0.118 µM (active); in [7], 0.242 µM (active); in [8], 0.0662 µM (active); in test [9] it was 0.0662 µM (active); in [10], 0.0833 µM (active); in [14], 0.153 µM (active). In [11], the Potency was 0.059 µM (active).
On to `C[C@@H](Oc1cc(-n2cnc3ccc(CN4CCN(C)CC4)cc32)sc1C(N)=O)c1ccccc1C(F)(F)F`, for which the Potency in test [1] was 0.294 µM (active); in test [15] it was 0.0296 µM (active); in test [3], 0.0743 µM (active); in test [12], 0.105 µM (active); in [13], 0.153 µM (active); in test [4], 0.0469 µM (active). For the same compound, the Potency was 29.6 µM (active) in [5]; 0.108 µM (active) in [7]; 0.0235 µM (active) in test [8]; 0.0332 µM (active) in test [9]; 24.3 µM (active) in [16]; 20.9 µM (active) in test [10]. Also, in test [14], the Potency is 0.0968 µM (active).
Turning to `CCCCN1CCC(CNC(=O)c2c3n(c4ccccc24)CCCO3)CC1`, the Potency entry in test [1] and in test [5] was “inactive” throughout. The Potency in test [2] was 1.87 µM (active); in test [3] it was 1.48 µM (active); in test [12] it was 4.69 µM (active); in [4], 13.2 µM (active); in test [7], 15.2 µM (active); in test [11], 4.69 µM (active).
With `Cc1ccc(CN2CCNCC2)cc1NC(=O)CNc1ccc(F)c(F)c1`, the Potency result in test [1], in test [2], in [3], in test [12], in test [13] and in [4] was “inactive” in each case. Moreover, the Potency entry in test [8], in [9], in [16] and in [11] was “inactive” throughout. The Potency in test [7] was 19.2 µM (active).
Regarding `COc1cc(Nc2ncc(F)c(Nc3ccc4c(n3)N(COP(=O)(O)O)C(=O)C(C)(C)O4)n2)cc(OC)c1OC`, the Potency entry in test [1] and in test [13] was “inactive” each time. The Potency in [15] is 1.48 µM (active); in [3] it was 2.96 µM (active); in [12] it was 1.32 µM (active); in test [4], 0.935 µM (active); in [5], 4.69 µM (active); in test [6], 1.18 µM (active). Moreover, the Potency in [7] was 4.29 µM (active); in [8], 0.187 µM (active); in test [9], 1.87 µM (active); in test [10], 1.87 µM (active); in test [14], 1.22 µM (active); in [11], 3.32 µM (active).
For `CCC(=C(c1ccccc1)c1ccc(OCCN(C)C)cc1)c1ccccc1`, the Potency entry in [1], in test [2] and in [10] was “inactive” in each case. Further, the Potency was 18.7 µM (active) in [6] and 21.7 µM (active) in [14].
On to `COC(=O)Nc1nc2ccc(C(=O)c3ccc(F)cc3)cc2[nH]1`, for which the Potency result in test [1], in test [5] and in test [10] was “inactive” each time. Moreover, the Potency in test [2] is 0.743 µM (active); in test [15], 0.526 µM (active); in [3] it was 0.59 µM (active); in [4], 0.264 µM (active); in test [6], 0.526 µM (active); in test [9] it was 0.209 µM (active). Moreover, the Potency was 1.72 µM (active) in test [16], 0.968 µM (active) in [14] and 0.743 µM (active) in test [11].
Consider `CCc1cc2c(cc1N1CCC(N3CCOCC3)CC1)C(C)(C)c1[nH]c3cc(C#N)ccc3c1C2=O`, for which the Potency result in test [1], in [2], in test [15], in test [3], in test [13] and in test [7] was “inactive” throughout. The Potency entry in test [16], in test [10] and in [11] was “inactive” in each case.
As for `NC(=O)c1cccc2cn(-c3ccc([C@@H]4CCCNC4)cc3)nc12`, the Potency is 20.8 µM (active) in test [1]; 1.87 µM (active) in test [3]; 8.33 µM (active) in test [12]; 6.62 µM (active) in test [4]; 20.9 µM (active) in test [8]. For the same compound, the Potency entry in [2], in [7] and in test [16] was “inactive” each time.
With `COc1cc(C(=O)NS(=O)(=O)c2ccccc2C)ccc1Cc1cn(C)c2ccc(NC(=O)OC3CCCC3)cc12`, the Potency result in test [1] and in [4] was “inactive” each time. Moreover, the Potency in test [2] was 29.6 µM (active); in test [3], 14.8 µM (active); in test [12], 8.33 µM (active); in [6] it was 20.9 µM (active); in test [10], 26.4 µM (active); in test [14] it was 21.7 µM (active). Also, in [11], the Potency is 37.2 µM (active).
On to `CS(=O)(=O)N1CCN(Cc2cc3nc(-c4cccc5[nH]ncc45)nc(N4CCOCC4)c3s2)CC1`, for which the Potency in test [1] is 0.829 µM (active); in test [15], 0.372 µM (active); in test [3], 4.69 µM (active); in test [12] it was 0.0418 µM (active); in test [13], 6.85 µM (active); in test [4], 0.833 µM (active). Also, the Potency was 0.0526 µM (active) in test [6]; 0.833 µM (active) in test [8]; 1.05 µM (active) in test [9]; 1.32 µM (active) in test [10]; 0.0769 µM (active) in [14].
For `Cn1c(CNc2ccc(C(=N)N)cc2)nc2cc(C(=O)N(CCC(=O)O)c3ccccn3)ccc21`, the Potency entry in test [1], in test [2], in test [15], in test [13], in test [4] and in [5] was “inactive” each time. Moreover, the Potency result in test [6], in [9], in [16], in test [14] and in [11] was “inactive” each time.
Regarding `CN(C)CC(C)(C)CNc1nn2c(-c3ccccc3)nnc2cc1C1CCC1`, the Potency in [1] was 18.6 µM (active); in test [15] it was 1.18 µM (active); in test [3], 0.743 µM (active); in [12], 0.469 µM (active); in test [13] it was 0.863 µM (active); in [4] it was 0.264 µM (active). Further, the Potency in test [6] was 5.9 µM (active); in test [7], 1.21 µM (active); in [8], 0.935 µM (active); in test [14] it was 1.37 µM (active). Further, the Potency result in [5] is “inactive”.
